TDP1 block: inhibitors of human tyrosyl-DNA phosphodiesterase TDP1; Potency, µM (highest dose often 130 µM), most hits filed as inhibitors; recombinant TDP1, AlphaScreen DNA substrate cleavage; Q9NUW8; 350,000 compounds, 0.28% hits; note: nearly all actives have a fitted effect of over 40% in size
Target sequence (Q9NUW8 whole entry, looked up): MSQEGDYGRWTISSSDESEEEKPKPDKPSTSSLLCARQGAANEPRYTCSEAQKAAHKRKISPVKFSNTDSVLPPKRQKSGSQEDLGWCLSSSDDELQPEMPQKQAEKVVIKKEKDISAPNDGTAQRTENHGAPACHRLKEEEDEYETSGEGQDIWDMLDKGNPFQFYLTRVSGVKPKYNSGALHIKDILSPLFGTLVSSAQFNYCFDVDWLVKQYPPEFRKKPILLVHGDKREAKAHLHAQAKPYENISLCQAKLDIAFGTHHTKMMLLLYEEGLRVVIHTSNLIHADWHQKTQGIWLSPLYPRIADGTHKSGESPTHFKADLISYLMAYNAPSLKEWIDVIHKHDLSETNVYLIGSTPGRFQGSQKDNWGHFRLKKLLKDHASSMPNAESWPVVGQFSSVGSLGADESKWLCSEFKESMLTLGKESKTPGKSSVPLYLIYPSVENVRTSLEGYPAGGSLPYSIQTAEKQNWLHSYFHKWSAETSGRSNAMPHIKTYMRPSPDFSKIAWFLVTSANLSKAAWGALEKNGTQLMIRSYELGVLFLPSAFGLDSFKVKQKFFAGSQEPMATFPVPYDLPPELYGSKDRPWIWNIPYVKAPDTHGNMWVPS
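Compounds were preincubated with Tdp1 (1 nM final) for 15 min at room temperature before substrate (15 nM final) started a 5 min reaction; beads (10 ug/ml final) were then added for 10 min before AlphaScreen detection.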
TDP1 cell noCPT: qHTS for Inhibitors of human tyrosyl-DNA phosphodiesterase 1 (TDP1): qHTS in cells in absence of CPT; DT40 Tdp1-/- hTDP1 cells, no CPT, ATP luminescence, 48 h; Potency, µM (titrated, usually from 46.2 µM), actives largely listed as inhibitors; 420,000 compounds, 15% hits; note: nearly all actives have a fitted effect of over 55% in size
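Camptothecin absent (DMSO only). Human TDP1-complemented DT40 knockout cells, 400 cells/well, 37 °C for minimum 48 hr; ATP measured via CellTiter-Glo, 30 min dark incubation, luminescence.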
DT40 TDP1 CPT: growth inhibition of DT40 Tdp1-/-;hTDP1 cells with camptothecin (screen for TDP1 inhibitors) | Potency, µM (doses to about 46.2 µM), actives largely listed as inhibitors | chicken DT40 Tdp1-/-;hTDP1 cells + 20 nM CPT, ATP luminescence, 48 h | 420,000 compounds, 12% hits; note: nearly all actives have a fitted effect of over 55% in size
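Chicken DT40 Tdp1-/- cells complemented with human TDP1, 400 cells/well, exposed to compounds plus 20 nM camptothecin for at least 48 h at 37 C; viability read as ATP content by CellTiter-Glo luminescence.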
ClpP mod: qHTS Assay for Activators of ClpP | purified B. subtilis ClpP, FRET peptide cleavage, 20 min | Potency, µM (highest dose often 57.5 µM) | AID 651965, 2013 | 340,000 compounds, 1.9% hits | ATP-dependent Clp protease proteolytic subunit (Bacillus subtilis (strain 168)), P80244; active = well fitted falling curve with a large enough effect; inconclusive = small, poorly fitted or top-dose-only effect; inactive = no such curve, though single readings can be large or run the other way; note: the source files actives as falling curves though it sought activators and does not explain the sign; nearly all actives have a fitted effect of over 65% in size
Target sequence (P80244 whole entry, looked up): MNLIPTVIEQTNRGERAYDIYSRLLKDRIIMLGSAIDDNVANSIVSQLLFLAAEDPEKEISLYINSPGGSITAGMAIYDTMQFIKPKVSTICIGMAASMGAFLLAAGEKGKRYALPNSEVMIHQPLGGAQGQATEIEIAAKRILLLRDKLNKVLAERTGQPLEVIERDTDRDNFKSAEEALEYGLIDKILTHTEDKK
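ClpP 10 microg/mL final, pH 8 Tris/KCl buffer with BSA, glycerol, Tween-20; compound pinned in; FRET-FV substrate; RT 20 min; Ex320/Em430; ΔFRET vs ADEP 5.8 microM, DMSO, no enzyme.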
Of the large screens only hits and unclear results are named; the others gave an inactive call. Sampled rows, rich in hits. Any-hit rate of the full collection: about 17%. Unless noted, calls come from the whole dose curve; as a rule, active = well fitted curve in the direction sought with a large enough effect; inconclusive = small, poorly fitted or top-dose-only effect, or another doubt; inactive = no such curve, though single readings can be large; an effect the other way counts as inactive or inconclusive.

COc1cc(/C=C/C(=O)Nc2ccc(C(C)=O)cc2)cc(OC)c1OC	TDP1 cell noCPT 21µM, DT40 TDP1 CPT inconclusive
CCCn1c(C2CCCN2c2nc(-c3cccc(Br)c3)cs2)nc2ccccc21 (stereo not given)	TDP1 cell noCPT inconclusive, DT40 TDP1 CPT inconclusive (no result: TDP1 block)
CCC(C)(C)NC(=O)C(c1ccc(C)o1)N(Cc1cccs1)C(=O)Cn1nnc2ccccc21 (stereo not given)	TDP1 cell noCPT inconclusive, DT40 TDP1 CPT inconclusive
CCN1C(=O)[C@H]2[C@@H](c3ccc(OC)cc3)N[C@]3(CCCN(CCC(C)C)C3=O)[C@H]2C1=O	none (no result: TDP1 block)
Cc1ccc([C@H]2C[C@@H](n3cc(COC(=O)c4ccccc4)nn3)[C@H](O)CN2Cc2cccs2)cc1	TDP1 cell noCPT 21µM, DT40 TDP1 CPT inconclusive (no result: TDP1 block)
CC(=O)NCCNc1nc(NCc2cccs2)nc2ccsc12	TDP1 cell noCPT inconclusive (no result: TDP1 block)
CCCCN(C)C(=O)CCC(=O)Nc1ccc2nc(N3CCN(C)CC3)cc(C)c2c1	none (no result: ClpP mod)
Cc1cccc(C)c1NC(=O)C(CCc1ccccc1)N1CCC(c2ccccc2)CC1 (stereo not given)	TDP1 cell noCPT 18.4µM, DT40 TDP1 CPT 16.4µM (no result: TDP1 block)
COc1ccc2[nH]cc(C(=O)NCCc3ccccc3)c(=O)c2c1	TDP1 cell noCPT 18µM (no result: TDP1 block, ClpP mod)
CN(C(=O)c1c2c(nc3ccccc13)C(=O)N(C1CCCCC1)C2)c1ccc(F)cc1	none
CCOC(=O)/C(=C/C=C1\Sc2ccccc2N1CC)C(C)=O	TDP1 cell noCPT 21µM, DT40 TDP1 CPT 21µM (no result: ClpP mod)
CCN(CC)S(=O)(=O)c1ccc(OC)c(NC(=O)c2sc3ccccc3c2Cl)c1	none
O=C(COC(=O)c1ccc(S(=O)(=O)N2CCOCC2)cc1)Nc1ccccc1OC(F)F	none
CC1CCC2C(=O)N3C(CCC(C)[C@@H]3c3ccc(Br)cc3)C(=O)N2C1c1ccc(Br)cc1 (stereo not given in full)	none (no result: TDP1 cell noCPT, DT40 TDP1 CPT, ClpP mod)
COc1ccc(C(=O)OC2CCCCC2CN(C)C)cc1 (stereo not given)	none (no result: TDP1 block)
Clc1cncc(Cl)c1NNc1c2ccccc2nc2ccccc12	TDP1 cell noCPT inconclusive, DT40 TDP1 CPT inconclusive, ClpP mod 28µM
CCN(CC)c1cc(C)c2cc(NC(=O)CNC(C)=O)ccc2n1	ClpP mod 16µM
O=C1C(Nc2ccccc2)=C(N2CCCCC2)C(=O)c2ccccc21	TDP1 cell noCPT 9.2µM, DT40 TDP1 CPT 18µM
Cc1ccc(C)c(NC(=O)CN(C)S(=O)(=O)c2ccccc2)c1	none
CN(C)c1nc(CN2CCCCC2c2cccnc2)nc2ccccc12 (stereo not given)	none (no result: TDP1 block, ClpP mod)
CCC[N+]1(CC#CC(O)(c2ccccc2)C2CCCCC2)CCCCC1 (stereo not given)	TDP1 cell noCPT inconclusive (no result: TDP1 block)
COc1ccc(C2C=C3CNS(=O)(=O)C3CC2OC(=O)c2cccc(C)c2)cc1 (stereo not given)	none (no result: TDP1 cell noCPT, DT40 TDP1 CPT, ClpP mod)
CC[C@]1(c2ncc[nH]2)Cc2ccccc2O1	TDP1 cell noCPT 24µM, DT40 TDP1 CPT inconclusive (no result: ClpP mod)
Cc1cc[n+](CC(=O)Nc2cc(C(F)(F)F)ccc2Cl)cc1	none
COc1cc2[nH]c(=O)n(Cc3ccc(C(=O)NCc4ccccc4)cc3)c(=O)c2cc1OC	TDP1 cell noCPT inconclusive, DT40 TDP1 CPT 18.4µM
COC(=O)c1cccc(C23CC4(C2)[C@H](CN(Cc2ccc(C(F)(F)F)cc2)[C@@H]4c2ccccc2)C3c2ccccc2)c1 (stereo not given in full)	TDP1 cell noCPT 16µM, DT40 TDP1 CPT 29µM
Cc1cc2c(cc1S(=O)(=O)N1CCN(c3cccc(C)c3C)CC1)OCCN2C	DT40 TDP1 CPT inconclusive, ClpP mod 28.2µM (no result: TDP1 block)
Cc1cc(NS(=O)(=O)c2ccc(NC(=O)COc3ccc(Br)cc3C)cc2)no1	none (no result: TDP1 block)
O=Cc1ccc(-c2cccc(C(=O)O)c2)o1	TDP1 block 45µM (no result: ClpP mod)
O=C1c2cccc(OCC(=O)N3CCCc4ccccc43)c2CCN1Cc1cccnc1	TDP1 cell noCPT 9.2µM, DT40 TDP1 CPT 23µM
CCC(c1nnnn1Cc1ccc2c(c1)OCO2)N1CCN(c2ccc(OC)cc2)CC1 (stereo not given)	TDP1 cell noCPT inconclusive, DT40 TDP1 CPT 25.9µM
Cc1c(NC(=O)C(F)(F)F)ccc2nc3c(=O)n(C)c(=O)n(C)c3nc12	TDP1 cell noCPT 16µM, DT40 TDP1 CPT inconclusive
COc1ccc2nc(NC(=O)c3nc(S(=O)(=O)Cc4ccccc4F)ncc3Cl)sc2c1	TDP1 cell noCPT 1.5µM, DT40 TDP1 CPT 0.92µM
CC1CCN(S(=O)(=O)c2ccc3c(c2)c(=O)c(C(=O)NCc2cccs2)cn3C)CC1	TDP1 cell noCPT inconclusive, DT40 TDP1 CPT inconclusive
O=C(Nc1ccc(OC(F)(F)F)cc1)Nc1cccnc1	TDP1 cell noCPT inconclusive, DT40 TDP1 CPT inconclusive
CCOC(=O)N1C(=O)[C@](c2ccc(Cl)cc2)(C(C)C)N1C(=O)OCC	TDP1 cell noCPT 14.6µM, DT40 TDP1 CPT 18.4µM (no result: TDP1 block)
O=C(Nc1cccc(F)c1)c1ccc(-c2ccccc2Cl)o1	TDP1 cell noCPT 16µM, DT40 TDP1 CPT inconclusive
CCOC(=O)[C@]12CCC=C1N(CCC1=CCCCC1)C(=O)[C@H](CC(=O)NCC1CCCCC1)C2	TDP1 cell noCPT inconclusive, DT40 TDP1 CPT 23.1µM (no result: TDP1 block)
COc1cc(OC)cc(-c2cc3nc(C)c(CCC(=O)NCc4ccc(Cl)cc4)c(C)n3n2)c1	TDP1 cell noCPT inconclusive, DT40 TDP1 CPT inconclusive
Cc1ccc(-c2nn(CC(=O)NCc3cc(-c4nn(C)c(=O)c5ccccc45)ccc3C)c(=O)c3ccccc23)cc1	TDP1 cell noCPT 13µM, DT40 TDP1 CPT 15µM
CSCCC(C(=O)Nc1c(C)cccc1C)N1CCC(Cc2ccccc2)CC1 (stereo not given)	TDP1 cell noCPT 18.4µM, DT40 TDP1 CPT 16.4µM (no result: TDP1 block)
c1coc(Cn2c(SCc3nc4ccccc4[nH]3)nnc2-c2cnccn2)c1	TDP1 cell noCPT 23µM, DT40 TDP1 CPT inconclusive
Cc1cccc(-n2cc(-c3ccccc3)c3c(NC(C)C)ncnc32)c1	TDP1 cell noCPT 23.1µM, DT40 TDP1 CPT 20.6µM
C[C@@H]1CN([C@@H](C)CO)C(=O)c2cc(Br)cnc2O[C@H]1CN(C)C(=O)Nc1ccc(F)cc1	none (no result: TDP1 block)
CC(=O)c1ccc(Nc2ccc(-c3ccccc3F)nn2)cc1	TDP1 cell noCPT inconclusive (no result: ClpP mod)
O=C(NCCc1cccc(Cl)c1)c1cccs1	DT40 TDP1 CPT inconclusive
COc1ccc(NC(=O)CSc2nc(-c3ccc(OC)cc3)[nH]c2-c2ccc(F)cc2)cc1	none
COc1cc(NC(=O)c2ccccc2F)c(OC)cc1NC(=O)CN1CCCCC1	TDP1 cell noCPT 16.4µM, DT40 TDP1 CPT inconclusive (no result: ClpP mod)
CC(=O)N1CCCC1c1nc2ccccc2n1Cc1c(F)cccc1Cl (stereo not given)	TDP1 cell noCPT inconclusive, DT40 TDP1 CPT inconclusive
COc1ccc(OC)c(/C=C/C(=O)NCCc2nc3ccccc3[nH]2)c1	TDP1 cell noCPT 11.6µM, DT40 TDP1 CPT 7.31µM (no result: ClpP mod)
Cc1ccc(-n2nnnc2-c2cnn(-c3ccc(F)cc3)c2C(F)(F)F)cc1	TDP1 cell noCPT inconclusive, DT40 TDP1 CPT 13µM
